Compound activity (PubChem BioAssay)
This is one part of a sample in which hits are shown more often than they occur.
15-hLO inh – inhibitors of human 15-lipoxygenase (ALOX15); 1.4% of 74,000 active; P16050; Potency, µM (titrated, usually from 57.1 µM), most hits filed as inhibitors; purified 15hLO-1, xylenol orange hydroperoxide absorbance; further: nearly all actives have a fitted effect of over 55% in size
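Inhibition is scored from a chromogenic endpoint. After 15 min enzyme-compound contact, arachidonic acid (50 uM final) reacts 6 min with 40 nM 15hLO-1 at room temperature, then Fe-XO reagent is added for 30 min and absorbance ratio recorded.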
Caspase-1 inhib – caspase-1 (human) inhibition, allosteric or competitive; Caspase-1 enzyme, Ac-WEHD-AFC fluorogenic rate; AID 900; P29466; 0.03% of 75,000 active; Potency, µM (doses to about 57.5 µM), hits mostly inhibitors
ALOX15B inhib – 15-hLO-2 (ALOX15B) enzyme inhibition. purified 15hLO-2, xylenol orange hydroperoxide absorbance. Potency, µM (top dose mostly 57.1 µM), actives largely listed as inhibitors. 0.56% of 110,000 active. AID 881; further: nearly all actives have a fitted effect of over 60% in size
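Purified human 15hLO-2 (50 nM) preincubated 15 min with compound, then 45 uM arachidonic acid for 90 min at RT in 25 mM Hepes pH 7.5, 0.01% Triton X-100. Hydroperoxide detected by Fe-xylenol orange; 573/405 nm absorbance ratio.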
USP2a inhib – USP2a (human) protease inhibition. O75604. USP2a enzymatic assay, qHTS inhibition. 0.1% of 60,000 active. AID 927. Potency, µM (highest dose often 38.3 µM), hits mostly inhibitors; further: nearly all actives have a fitted effect of over 60% in size
Target sequence (O75604 whole entry, looked up): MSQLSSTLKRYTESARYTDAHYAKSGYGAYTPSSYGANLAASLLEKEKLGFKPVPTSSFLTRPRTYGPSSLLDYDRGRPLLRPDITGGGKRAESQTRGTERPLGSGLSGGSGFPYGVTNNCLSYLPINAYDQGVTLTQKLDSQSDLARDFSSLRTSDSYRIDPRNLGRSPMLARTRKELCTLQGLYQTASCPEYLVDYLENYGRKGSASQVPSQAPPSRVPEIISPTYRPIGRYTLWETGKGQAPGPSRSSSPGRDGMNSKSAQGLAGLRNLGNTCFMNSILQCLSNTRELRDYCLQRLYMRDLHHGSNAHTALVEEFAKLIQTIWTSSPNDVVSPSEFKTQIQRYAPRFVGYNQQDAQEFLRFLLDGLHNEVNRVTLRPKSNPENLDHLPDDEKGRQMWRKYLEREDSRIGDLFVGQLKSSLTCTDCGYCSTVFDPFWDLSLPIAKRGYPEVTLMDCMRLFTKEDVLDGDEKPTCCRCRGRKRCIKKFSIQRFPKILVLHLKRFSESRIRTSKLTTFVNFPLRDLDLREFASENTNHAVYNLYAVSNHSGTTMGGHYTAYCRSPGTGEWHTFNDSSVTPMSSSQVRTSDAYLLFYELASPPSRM
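USP2 core (20 nM final) was preincubated with compound for 30 min at RT in 20 mM Tris-HCl pH 8.0, 2 mM CaCl2, 2 mM beta-mercaptoethanol; Ub-PLA2 (20 nM) plus NBD C6-HPC (20 uM) then added, fluorescence read after 2.5 h.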
Caspase-7 inhib – allosteric or competitive inhibitors of human caspase-7. recombinant caspase-7, Ac-DEVD-AFC fluorescence rate. Potency, µM (doses to about 57.5 µM), hits mostly inhibitors. 0.02% of 75,000 active. AID 889; active means well fitted inhibition curve with a large enough effect in the main read-out, with a control signal flat, not every such curve was filed as active; inconclusive means small, poorly fitted or top-dose-only effect, or a change in a side signal
Hits are given with their value; – = inactive; ? = inconclusive; · = no result given; [ ] = dose if it differs, or a comment. Unless noted, the call rests on the fitted dose curve; in most records, active means well fitted curve in the direction sought with a large enough effect; inconclusive means small, poorly fitted or top-dose-only effect, or another doubt; inactive means no such curve, though single readings can be large; an effect the other way counts as inactive or inconclusive.

SMILES | 15-hLO inh | Caspase-1 inhib | ALOX15B inhib | USP2a inhib | Caspase-7 inhib
C#C[C@]1(O)CC[C@@H]2[C@H]3CCC4=CCCC[C@@H]4[C@@H]3CC[C@@]21C | – | – | – | – | –
Cc1ccc(N=Cc2cccc(O)c2O)c(C)c1 | 6.3µM | – | ? | · | –
Cc1cnc(CNc2nc(-c3ccc(N(C)C)cc3)nc3ccccc23)cn1 | – | – | – | – | –
COc1ccc(-c2cc(C(=O)N/N=C\c3cc(OC)c(OC)c(OC)c3)[nH]n2)cc1 | – | – | · | · | –
Cc1nc(NCc2ccccc2)c2nc(-c3ccccc3)n(CCN3CCCCC3)c2n1 | 20µM | – | – | · | –
Cc1noc(C)c1-c1ccc2ncnc(NCCN3CCOCC3)c2c1 | – | – | – | – | –
Oc1ccc2c(c1)OC(c1ccc(O)c(O)c1)C(O)C2 (stereo not drawn) | 13µM | – | ? | – | –
N#CC1=C(N)N2C(=C(C#N)C13CCCCC3)SC1CCCCC12O (stereo not drawn) | 20µM | – | – | – | –
Cn1c(=O)c(-c2ccc(Cl)cc2)nc2cnc(Nc3ccccc3)nc21 | – | – | – | – | ?
CC(=O)c1ccc(OC2C(O)COC2/C=C/c2ccc(Cl)cc2)cc1 (stereo not drawn) | –[11.4 µM] | –[11.5 µM] | · | · | –[11.5 µM]
N#CC1=C(N)C(C#N)(C#N)C(c2cccnc2)C2CCCC=C12 (stereo not drawn) | 25µM | · | – | – | ?
CC(=O)N1CCN(c2ccc(NCc3cccs3)cc2)CC1 | 13µM | – | 25µM | – | –
Cc1ccccc1-c1nc(N2CCN(C)CC2)c2ccccc2n1 | – | – | – | – | –
COc1cccc(Nc2ncc3nc(-c4cccs4)c(=O)n(C[C@H]4CCCO4)c3n2)c1 | – | · | – | – | ?
NC(=O)c1c(NC(=O)CSc2nnc(-c3ccco3)n2-c2ccccc2)sc2c1CCC2 | 25µM | – | ? | – | –
Cc1nc2ccccc2c2oc(C(=O)N3CCc4ccccc4C3)cc12 | 20µM | – | – | · | –
Cc1ccc(OCC(=O)Nc2ccc(N3CCCC3)cc2)cc1C | 5.01µM | – | – | –[7.66 µM] | –
CC(C)c1ccc(-c2nnn(CCC(=O)O)n2)cc1 | 1.6µM | – | – | ? | –
Nc1c(C(=O)Nc2nc3ccccc3s2)sc2nc(-c3cccs3)ccc12 | · | · | 13µM | · | ·
COc1ccc(NC(=O)N2CCCC3(CCN(C(=O)c4ccncc4)CC3)C2)cc1 | – | – | – | – | –
CSC1=C(C#N)C2(CCCC2)C(C#N)=C(N)N1 | ? | – | – | – | –
O=C(Nc1ccccc1)N1CC=C(c2ccccc2)CC1 | 25µM | – | – | – | –
CC(=O)[C@@H]1CC[C@@H]2[C@@H]3CC=C4C[C@H](OS(=O)(=O)O)CC[C@@]4(C)[C@H]3CC[C@]21C | – | – | – | – | –
C=C(c1ccc(O)cc1)c1ccc(O)cc1 | – | – | ? | – | –
Cc1ccc(-c2n[nH]c(=S)n2/N=C/C=C/c2ccccc2[N+](=O)[O-])cc1 | · | · | 13µM | · | ·
SMILES | 15-hLO inh | Caspase-1 inhib | ALOX15B inhib | USP2a inhib | Caspase-7 inhib
N#Cc1c(NC(=O)CSc2nnc(-c3ccco3)n2-c2ccccc2)sc2c1CCC2 | · | · | – | · | ·
Cc1cc(C)cc(C(=O)N(C)[C@H](Cc2ccc(-c3ccccc3)cc2)C(=O)N[C@@H](Cc2c[nH]c3ccccc23)C(=O)O)c1 | – | – | ? | · | 32µM
Oc1cc(O)c2c(c1)O[C@H](c1ccc(O)c(O)c1)[C@@H](O)C2 | – | – | – | · | –
O=C(O)CCc1ccc(-c2ccc(Br)cc2)n1Cc1ccco1 | 15.8µM | – | – | – | –
COc1cc(-c2ccc(N=Nc3ccc4c(S(=O)(=O)O)cc(S(=O)(=O)O)c(N)c4c3O)c(OC)c2)ccc1N=Nc1ccc2c(S(=O)(=O)O)cc(S(=O)(=O)O)c(N)c2c1O | ? | – | 25µM | – | –
CC(=O)Nc1nc2n(n1)C(c1ccccc1)C=C(c1ccccc1)N2 (stereo not drawn) | 20µM | · | – | – | ?
CCOC(=O)c1sc(NC(=O)CSc2n[nH]c(-c3ccccc3)n2)c(C#N)c1C | 13µM | – | – | – | –
